Data on 34 molecules can be found in PubChem BioAssay (EPA / NIEHS).

Active and inactive are the calls of the source. The calls were made as follows: active = hit-call score of the fitted dose curve at least 0.9, where 1 is the maximum; inactive = score below 0.9.

Chain of Retinoic acid receptor alpha (Homo sapiens) (P10276 whole entry, looked up): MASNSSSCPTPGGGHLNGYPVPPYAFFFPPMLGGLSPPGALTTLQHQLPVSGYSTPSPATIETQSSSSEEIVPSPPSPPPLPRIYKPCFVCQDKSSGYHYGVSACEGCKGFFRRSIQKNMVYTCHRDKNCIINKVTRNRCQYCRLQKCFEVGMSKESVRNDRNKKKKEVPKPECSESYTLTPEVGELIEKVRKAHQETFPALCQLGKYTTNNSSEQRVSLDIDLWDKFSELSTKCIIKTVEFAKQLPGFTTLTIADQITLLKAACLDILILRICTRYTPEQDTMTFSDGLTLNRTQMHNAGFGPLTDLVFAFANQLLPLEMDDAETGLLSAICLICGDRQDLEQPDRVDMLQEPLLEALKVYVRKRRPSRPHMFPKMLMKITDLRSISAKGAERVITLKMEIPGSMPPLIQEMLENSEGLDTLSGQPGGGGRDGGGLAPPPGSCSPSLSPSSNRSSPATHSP
Chain of Transcription factor E2F1 (Homo sapiens) (Q01094 whole entry, looked up): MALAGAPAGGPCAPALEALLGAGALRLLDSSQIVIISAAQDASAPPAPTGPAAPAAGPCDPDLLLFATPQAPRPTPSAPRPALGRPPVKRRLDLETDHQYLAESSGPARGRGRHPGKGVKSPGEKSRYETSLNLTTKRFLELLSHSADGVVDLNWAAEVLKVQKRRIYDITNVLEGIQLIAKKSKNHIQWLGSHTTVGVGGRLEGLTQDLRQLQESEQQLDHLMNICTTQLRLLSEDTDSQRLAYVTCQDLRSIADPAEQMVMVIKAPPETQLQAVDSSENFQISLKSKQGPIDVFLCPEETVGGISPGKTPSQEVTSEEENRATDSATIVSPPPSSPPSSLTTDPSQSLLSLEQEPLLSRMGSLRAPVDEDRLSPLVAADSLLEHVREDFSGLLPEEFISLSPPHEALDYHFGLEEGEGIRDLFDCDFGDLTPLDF

One experiment concerns the target Retinoic acid receptor alpha (Homo sapiens) (UniProt P10276). The experiment in a line: ATG_DR5_RAR_CIS: Attagene CIS-FACTORIAL HepG2 Assay for human Retinoic Acid Receptor Alpha (RARE), DR5 submotif (AID 2282934).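 As to AC50: reporter responds to endogenous RAR alpha beta and gamma in HepG2 not RARA alone.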 The settings on record: HepG2 Attagene cis-factorial RARE DR5 reporter, mRNA; actives raise or lower the signal. Put shortly: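 Read-out: DR5-driven reporter transcript measured by RT-PCR, 6-FAM primer extension, HpaI digest and capillary electrophoresis. Human HepG2 liver cells carry transiently transfected cis-element reporter constructs; dosing lasts 24 h. Gain or loss of signal fitted against DMSO baseline.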
As for `NNCCO`, the result was inactive.

In the case of `ClCCN1CCOCC1`, the call was inactive.

For the molecule `C[C@@H]1O[C@@H](O[C@H]2C[C@@H](O)[C@]3(CO)[C@H]4[C@H](O)C[C@]5(C)[C@@H](C6=CC(=O)OC6)CC[C@]5(O)[C@@H]4CC[C@]3(O)C2)[C@H](O)[C@H](O)[C@H]1O`, the AC50 (as a rule, the concentration giving half of the maximal activity seen) is 0.155 µM (active).

Turning to `O=[N+]([O-])c1cccc2ccccc12`, the molecule was classed as inactive.

Regarding `CCOP(=S)(OCC)OP(=S)(OCC)OCC`, the molecule was classed as inactive.

Turning to `FC(F)OCC(F)(F)C(F)(F)F`, the call was inactive.

Take `Oc1ccc(Cc2ccc(O)cc2)cc1`: the molecule was called inactive.

As for `CCOc1ccc(N)cc1`, the call was inactive.

For the molecule `CCCCOP(=O)(CCCC)OCCCC`, the outcome was inactive.

On to `N#CCCC(Br)(C#N)CBr` (stereo unspecified), for which the AC50 is 55.3 µM (active).

On to `CC(C=O)Cc1ccc2c(c1)OCO2` (stereo unspecified), for which the molecule was classed as inactive.

On to `CCCCOC(C)=O`, for which the molecule was classed as inactive.

For `C=CCOC(N)=O`, the molecule was classed as inactive.

As to `CCCCC(CC)C(=O)Cl` (stereo unspecified), the molecule was classed as inactive.

On to `O=S1(=O)OC(c2cc(Br)c(O)c(Br)c2)(c2cc(Br)c(O)c(Br)c2)c2ccccc21`, for which the result was inactive.

Consider `O=C=Nc1ccc(Cl)cc1`, for which the result was inactive.

Take `Cc1cc(Cl)ccc1OC(C)C(=O)O` (stereo unspecified): the call was inactive.

Consider `Fc1cccc(Cl)c1CCl`, for which the molecule was classed as inactive.

For another experiment, the target named is Transcription factor E2F1 (Homo sapiens) (UniProt Q01094). Description: ATG_E2F_CIS: Attagene CIS-FACTORIAL HepG2 Assay for human E2F Transcription Factor 1 (AID 2282935). The conditions noted are these: HepG2 Attagene cis-reporter, E2F reporter RNA transcripts; actives raise or lower the signal. The method, boiled down:
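Measures reporter transcript levels via RT-PCR with capillary electrophoresis detection in HepG2 cells harboring cis-regulated reporter units; 24 h post-dose; bidirectional curve fitting with DMSO as baseline.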
With `CCOP(=O)(OCC)OC(=CCl)c1ccc(Cl)cc1Cl`, the call was inactive.

As to `O=C(CCl)Nc1ccccc1`, the AC50 was 147 µM (active).

As for `O=[N+]([O-])c1cccc2ccccc12`, the call was inactive.

Regarding `CC(C)(c1ccc(O)c(-c2ccccc2)c1)c1ccc(O)c(-c2ccccc2)c1`, the outcome was inactive.

For the molecule `CC1(C)[C@H](C(=O)O[C@H](C#N)c2cccc(Oc3ccccc3)c2)[C@@H]1/C=C(\Cl)C(F)(F)F`, the outcome was inactive.

As to `CC(C)(c1ccccc1)c1cc(-n2nc3ccccc3n2)c(O)c(C(C)(C)c2ccccc2)c1`, the molecule was called inactive.

On to `CCN(N=O)C(N)=O`, for which the result was inactive.

For `O=C(CBr)c1ccc(O)cc1`, the molecule was classed as inactive.

For `ClCc1ccccc1CCl`, the call was inactive.

With `c1cc[c]([Sb]([c]2ccccc2)[c]2ccccc2)cc1`, the molecule was called inactive.

Regarding `O=[N+]([O-])c1cc([As](=O)(O)O)ccc1O`, the molecule was classed as inactive.

On to `CC(C=O)Cc1ccc2c(c1)OCO2` (stereo unspecified), for which the outcome was inactive.

Turning to `CCCCOC(C)=O`, the molecule was classed as inactive.

In the case of `CC(C)(C1CCC(O)CC1)C1CCC(O)CC1` (stereo unspecified), the outcome was inactive.

With `CCNc1nc(NCC)nc(SC)n1`, the molecule was called inactive.

As to `O=c1[nH]c(=O)n(Cl)c(=O)n1Cl`, the molecule was classed as inactive.

For `C=CCOC(N)=O`, the result was inactive.

On to `N#CS`, for which the molecule was classed as inactive.

For the molecule `CCCCC(CC)C(=O)Cl` (stereo unspecified), the result was inactive.

With `O=S1(=O)OC(c2cc(Br)c(O)c(Br)c2)(c2cc(Br)c(O)c(Br)c2)c2ccccc21`, the call was inactive.

Consider `O=C=Nc1ccc(Cl)cc1`, for which the molecule was classed as inactive.

For `C[N+](C)(C)Cc1ccccc1`, the result was inactive.

With `CCOP(=S)(OCC)Oc1ccc(Cl)cc1Cl`, the call was inactive.
